We go through 7 compounds from PubChem BioAssay (NCI).

What all share (experiment): NCI-60 one-dose screen, 48 h (100 = growth as untreated, 0 = no growth, -100 = all killed)
Holding throughout (settings): 10 µM unless noted

Assay [1] concerns NCI-H23 lung.
Assay [2] concerns NCI-H226 lung.
For assay [3], the system named is NCI-H322M lung.
Assay [4] deals with HOP-62 NSCLC.
Assay [5] concerns NCI-H460 lung.
The subject of assay [6] is HOP-92 NSCLC.
Assay [7] deals with NCI-H522 lung.
Assay [8] has as its system A549/ATCC NSCLC.
Assay [9] deals with 786-0 renal.
For assay [10], the system named is COLO 205 colon.
Assay [11] relates to DU-145 prostate.
The subject of assay [12] is K-562 leukemia.
The test system of assay [13] is MALME-3M melanoma.
For assay [14], the system named is MDA-MB-231 breast.
Assay [15] relates to RXF 393 renal.
Assay [16] relates to SF-268 CNS.
The test system of assay [17] is SF-295 CNS.
For assay [18], the system named is SF-539 CNS.
For assay [19], the system named is UACC-257 melanoma.
Assay [20] deals with M14 melanoma.

Structures are written as SMILES. About 83,000 compounds went through this panel and 20% of them were active in at least one assay; those are over-represented in the sample as a whole.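 The test compound was applied at a single concentration to cells in 96-well plates for 48 hours, and percent growth was recorded.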 Unmarked numbers belong to inactive results. Activity calls are given as the source filed them. How the source made its calls: active means growth percent below 10; inactive means the rest.

In the case of `O=C(CSc1nc2ccccc2c(=O)n1-c1ccc(Cl)cc1)N/N=C/c1ccc(Oc2ccc(Cl)cc2)cc1`, the growth in assay [1] was 3.12% (active); in [2] it was 75.6%; in assay [3] it was 89.8%; in assay [4], 32.6%; in [5] it was -34.5% (active); in [6], 2.59% (active). In addition, the growth in assay [7] was 20.7%; in [8], 16.5%; in [9], -4.71% (active); in assay [10] it was 14.6%; in [11] it was 13.1%; in [12], 23%. For the same compound, the growth is -39.4% (active) in [13]; 30.4% in assay [14]; -43.8% (active) in [15]; 55.8% in assay [16]; 64.7% in assay [17]; 69.7% in [18]. Moreover, the figures for the growth in [19] and in [20] were 59% and -39.4% (active), respectively.

Regarding `O=C(/C=C/c1ccccc1)c1cccc(O)c1`, the growth in assay [1] was 104%; in assay [2] it was 93.4%; in assay [3], 93.4%; in [4] it was 105%; in assay [5] it was 101%; in [6], 96.1%. For the same compound, the growth in [7] is 95.1%; in assay [8], 92.7%; in [9], 94.6%; in assay [10] it was 110%; in assay [11], 105%; in assay [12], 71.6%. Moreover, the growth in [13] is 104%; in assay [14], 105%; in [15] it was 92.4%; in assay [16], 104%; in assay [17] it was 98.3%; in [18], 103%. Moreover, the growth is 101% in [19] and 95.1% in [20].

With `O=C(CCCCCC/C=C\c1csc(Br)n1)NO`, the growth in assay [1] was 95.2%; in [2], 96.8%; in assay [3] it was 100%; in [4], 88.9%; in assay [5], 85.8%; in assay [6] it was 102%. In addition, the growth in assay [7] is 65.6%; in assay [8] it was 91.9%; in [9], 104%; in assay [10] it was 95%; in assay [11], 87.7%; in assay [12], 50.5%. Further, the growth is 66.7% in assay [13]; 98.4% in assay [14]; 97% in [15]; 108% in [16]; 95.4% in assay [17]; 78.9% in [18]. Moreover, the growth in assay [19] is 82%; in assay [20], 93.9%.

For `COc1ccc(OC)c(NC(=O)CCCCCCNC(=O)C(O)(O)C(F)(F)F)c1`, the growth is 48.6% in assay [1]; 78.7% in assay [2]; 61% in [3]; 36.8% in assay [4]; 39% in assay [5]; 28.8% in assay [6]. In addition, the growth is -0.794% (active) in [7]; 47.7% in assay [8]; 50% in [9]; 10.5% in assay [10]; 34.9% in assay [11]; 19.4% in assay [12]. For the same compound, the growth was 24.9% in assay [13]; 61.6% in assay [14]; 1.79% (active) in [15]; 55% in assay [16]; 20.6% in [17]; 46% in assay [18]. The growth in assay [19] is 41.2%; in [20] it was 46.8%.

`CC(C)(C)OC(=O)Nc1ccc(-c2cccc(Oc3ccc4nnc(Cl)n4n3)c2)cc1`: the growth was 69.7% in [1]; 66.4% in assay [2]; 101% in assay [3]; 104% in [4]; 82.4% in assay [5]; 42.3% in [6]. The growth is 64.9% in assay [7]; 85.6% in assay [8]; 81.9% in [9]; 88.5% in assay [10]; 82.7% in [11]; 31.2% in [12]. Also, the growth is 106% in assay [13]; 83.8% in [14]; 89.8% in assay [15]; 104% in assay [16]; 84.1% in assay [17]; 92.7% in assay [18]. Moreover, the growth in assay [19] is 87.1%; in assay [20], 65.9%.

As for `C#CCN(C)CCCOc1ccc(NC(=O)CCCCCCCCC(=O)NO)cc1Cl`, the growth in assay [1] was 54.2%; in assay [2], 73.2%; in assay [3] it was 92.2%; in assay [4], 77.6%; in assay [5], 81.8%; in assay [6] it was 64.8%. In addition, the growth was 51.9% in assay [7]; 72.9% in assay [8]; 87.9% in assay [9]; 76.1% in assay [10]; 81.7% in assay [11]; 40.7% in [12]. Further, the growth is 45.9% in [13]; 89.5% in [14]; 37.3% in assay [15]; 97.8% in assay [16]; 50.2% in assay [17]; 74.5% in [18]. The growth is 42.8% in assay [19] and 72.9% in [20].

As to `COc1cc(/C=C2/C(=O)Nc3ccc(Cl)cc32)ccc1OCc1ccc(Cl)cc1`, the growth was 81.2% in assay [1]; 95.7% in assay [2]; 89.3% in [3]; 92.1% in [4]; 70.5% in [5]; 88.3% in [6]. Further, the growth in [7] is 87.9%; in assay [8], 84.9%; in [9] it was 100%; in assay [10] it was 93.4%; in assay [11] it was 89.5%; in assay [12], 88.6%. For the same compound, the growth in [13] was 82.3%; in assay [14], 86.9%; in [15] it was 93.4%; in [16], 90.2%; in assay [17], 97.7%; in [18], 92.2%. Besides, the growth is 102% in assay [19] and 96.4% in assay [20].
